Experimental findings from PubChem BioAssay (Tox21) are described below.

Inconclusive results are not listed. The source made the active and inactive calls. Unless noted, calls come from the whole dose curve.

The first assay in a line: qHTS assay to identify small molecule agonists of the endoplasmic reticulum stress response signaling pathway (AID 1159516; active = well fitted activation curve with a large enough effect in the signal ratio in the repeat runs, not every such curve was filed as active; the % refers to the signal ratio). To be noted: ESRE-bla HeLa, ER stress beta-lactamase reporter, 5 h; series mostly up to 61 µM. In outline:
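Fluorescence at 460 and 530 nm (405 nm excitation) reports beta-lactamase from an ER stress response element in HeLa cells treated 5 hr at 37 C.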
With `CCOc1c(N2CCOCC2)cnn(C)c1=O`, the outcome was inactive. Still for that read-out and setting: the same measure for `Cc1ncc([C@@H](CCCCCCc2ccc3c(n2)NCCC3)CC(=O)O)cn1`: “inactive”. Same read-out and setting: the same measure for `CN(C)CCCCCCN(C)C`: “inactive”.

The next assay in a line: qHTS assay to identify small molecule agonists of the endoplasmic reticulum stress response signaling pathway - cell viability counter screen (AID 1159517). Note: nearly all actives have a fitted effect of over 50% in size. As to conditions: ESRE-bla HeLa viability, CellTiter-Glo luminescence, 5 h; series mostly up to 61 µM. In outline:
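Steps: seed 1,500 ESRE-bla HeLa cells per well; incubate overnight at 37 C, 5% CO2; add compounds in DMSO for 5 hr; run FRET substrate 2 hr RT; add CellTiter-Glo, wait 30 min, read luminescence.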
`CC(=O)c1ccc2ccccc2c1`: the molecule was classed as inactive.

Turning to `O=[N+]([O-])c1cncn1CCN1CCOCC1`, the result was inactive. Same read-out and setting: the same measure for `CN(C)[C@@H]1C(=O)C(C(=O)NCN2CCCC2)=C(O)[C@@]2(O)C(=O)C3=C(O)c4c(O)cccc4[C@@](C)(O)C3C[C@@H]12` (stereo partly specified): “inactive”; for `C[C@H]1[C@H](NC(=O)/C(=N/OC(C)(C)C(=O)O)c2csc(N)n2)C(=O)N1S(=O)(=O)O` (stereo in doubt): “inactive”. The same measure, in the same setting: in the case of `C1CCC2(CCCCO2)OC1` it was “inactive”. On the same count and under the same terms, in the case of `CC(CC=O)CC(C)(C)C` (stereo unspecified) it was “inactive”; in that of `CC1=CCC(O)(C(C)C)CC1` (stereo unspecified), “inactive”; in that of `O=C(O)CNC(=O)c1ccccc1`, “inactive”.

Turning to `[Ca+2]`, the result was inactive. The same measure, in the same setting: in the case of `Cc1cccc(C)c1NC(=O)CC12CCCN1CCC2` it was “inactive”; in that of `CCN1C=CN(C)C1C` (stereo unspecified), “inactive”.

As for `CC1CCC(CO)CC1` (stereo unspecified), the molecule was called inactive. On the same count and under the same terms, the same measure for `CCC(C)(CCCC(C)C)OC(C)=O` (stereo unspecified): “inactive”; for `Nc1ccn([C@@H]2O[C@H](CO)[C@@H](O)C2O)c(=O)n1` (stereo partly specified): “inactive”; for `O=C1NC(=O)C2CC=CCC12` (stereo unspecified): “inactive”. Turning to `CC1(C)OC[C@@H](COC(=O)CCc2ccc(OC[C@@H](O)CNCCNC(=O)N3CCOCC3)cc2)O1`, the outcome was inactive. Same read-out and setting: in the case of `C[N+]1(C)[C@@H]2CC(OC(=O)[C@H](CO)c3ccccc3)C[C@H]1[C@@H]1O[C@@H]12` (stereo partly specified) it was “inactive”; in that of `CC(C)c1ccc2ncccc2c1`, “inactive”; in that of `CCCCOC(=O)CCC(C)=O`, “inactive”. The same measure, in the same setting: the same measure for `COc1cc(C(=O)OC(COCCC(C)C)CN2CCOCC2)cc(OC)c1OC` (stereo unspecified): “inactive”.

As for `O=C(CO)[C@@H](O)[C@H](O)[C@@H](O)CO`, the molecule was classed as inactive. Same read-out and setting: in the case of `CN(C)CCCCCCN(C)C` it was “inactive”. Same read-out and setting: in the case of `CCCC(=O)O[C@]1(C(=O)CC)CC[C@H]2[C@@H]3CCC4=CC(=O)CC[C@]4(C)[C@H]3[C@@H](O)C[C@@]21C` it was “inactive”. Same read-out and setting: the same measure for `C=C(C)C(=O)OCCOCCOCCOCCOC(=O)C(=C)C`: “inactive”. For the molecule `CC12CCC(C(=O)C1=O)C2(C)C` (stereo unspecified), the molecule was called inactive. Still for that read-out and setting: in the case of `O=C(O)Cc1csc(-c2ccc(Cl)cc2)n1` it was “inactive”; in that of `Cc1c(N)c(=O)n(-c2ccccc2)n1C`, “inactive”. Same read-out and setting: the same measure for `CCCCN(CCC(=O)OCC)C(C)=O`: “inactive”; for `CCOC(=O)c1ccccc1`: “inactive”; for `CCCOC(=O)CC`: “inactive”. On to `CC/C=C\CCOC(C)OCC` (stereo unspecified), for which the molecule was classed as inactive.

On to `CN(C)CCN(C)CCN(C)C`, for which the outcome was inactive.

With `CC(=O)N1C[C@H](O)C[C@H]1C(=O)O`, the result was inactive.
